An excerpt weighted towards active compounds, which were near 7.3% of everything screened.
HCMV inh = qHTS Assay for inhibitors of the human cytomegalovirus (HCMV); HFF cells, HCMV-luciferase reporter, 72 h; active compounds read low; activity change, negative = inhibition, % at 57.5 µM; 4.5% of 410,000 active; AID 1259415, 2018; in the data active = activity change below about -60%; inconclusive = no clear call, values can overlap the other calls; inactive = above about -39%
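HFF cells seeded 16 h at 37C, treated with compounds, infected with luciferase-reporter HCMV at MOI 1 PFU/cell; luciferase read at 72 h post infection, normalized to buffer-only and Salinomycin controls.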
Vaccinia mCherry = qHTS for Stage-Specific Inhibitors of Vaccinia Orthopoxvirus: mCherry Reporter Primary qHTS | 0.63% of 310,000 active | Vaccinia virus mCherry reporter infection, fluorescence | Potency, µM (titrated, usually from 36.5 µM), without a hit: at the top dose activity change, negative = inhibition, most hits filed as inhibitors | AID 720579, 2013; calls by dose curve; tested in A549 cells; note: potency is the fitted concentration of half-maximal effect; nearly all actives have a fitted effect of over 35% in size
FMDV antiviral = High Throughput Screening for Foot and Mouth Disease Virus Antivirals | FMDV antiviral cell-based qHTS | Potency, µM (highest dose often 57.9 µM), without a hit: at the highest dose activity change, negative = inhibition, usual class: inhibitors | 1.2% of 410,000 active; calls by dose curve; tested in HEK293T cells; note: read-out not given here; potency is the fitted concentration of half-maximal effect; nearly all actives have a fitted effect of over 45% in size
HCV inhibitor = qHTS Assay for Inhibitors of Hepatitis C Virus (HCV) | Huh7.5.1 HCVcc-Cre infection, luciferase reporter, 44 h | Potency, µM (highest dose often 41.8 µM), inactives show at the top dose activity change, negative = inhibition, hits mostly inhibitors | 3.4% of 340,000 active | AID 651820, 2012; active = well fitted inhibition curve with a large enough effect; inconclusive = small, poorly fitted or top-dose-only effect, or another doubt; inactive = no such curve, though single readings can be large or run the other way; note: potency is the fitted concentration of half-maximal effect
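HCVcc-Cre virus at an moi near 0.5 was added right after compound to cells cultured 4 h from seeding (1,000 cells/well). Luciferase activity was determined 44 h later, 15 min after substrate addition at RT.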
Vaccinia Venus = qHTS for Stage-Specific Inhibitors of Vaccinia Orthopoxvirus: Venus Reporter Primary qHTS | Vaccinia virus Venus reporter expression, fluorescence | 0.46% of 330,000 active | AID 720580, 2013 | Potency, µM (top dose mostly 36.5 µM), without a hit: top-dose activity change, negative = inhibition, usual class: inhibitors; calls by dose curve; tested in A549 cells; note: potency is the fitted concentration of half-maximal effect; nearly all actives have a fitted effect of over 30% in size
An asterisk follows results filed as active; ! = not active in a repeat; [ ] = dose if it differs, or a comment. % is set by controls: 0 for no effect and ±100 for the full control effect.

For CSc1ccccc1NC(=O)c1cc(-c2cccnc2)nc2ccc(Br)cc12 the results were HCMV inh -73*, Vaccinia mCherry inactive, FMDV antiviral -18%, HCV inhibitor 11µM* and Vaccinia Venus -10%.
`CN(c1ccc(C(=O)Nc2ccc(Cl)cn2)cc1)S(=O)(=O)c1ccccc1` gave HCMV inh -66*, FMDV antiviral inconclusive and HCV inhibitor 11µM*.
Screening COc1ccc2c(c1)c1nnc(SCC(=O)N3C(C)CCCC3C)nc1n2C (configuration not stated) returned HCMV inh -36, FMDV antiviral 2% and HCV inhibitor 8.9µM*.
`CCOC(=O)c1c(C)[nH]c(C)c1S(=O)(=O)NCC(=O)Nc1cccc(SC)c1` gave HCMV inh 2, Vaccinia mCherry -8%, FMDV antiviral 14% and Vaccinia Venus 2%.
COC(=O)C1C(=O)C(C(=O)/C=C/c2ccccc2)C(=O)CC1(C)C (configuration not stated) was read as HCMV inh -82*, Vaccinia mCherry 11µM*, FMDV antiviral inconclusive, HCV inhibitor -7% and Vaccinia Venus inconclusive.
Cc1ccc(S(=O)(=O)N2CCOCC2)cc1NC(=O)CSc1nnc(NC2CC2)s1 was read as HCMV inh -24, FMDV antiviral 15% and HCV inhibitor -7%.
Screening CC1(C)Oc2ccc3ccc(=O)oc3c2/C(=C/NNC(N)=S)C1=O returned HCMV inh 14, Vaccinia mCherry inconclusive, FMDV antiviral -12%, HCV inhibitor 3% and Vaccinia Venus -5%.
`COC(=O)c1c(NC(=O)c2ccc(S(=O)(=O)N3CCCCC3)cc2)sc2c1CCN(C)C2` gave HCMV inh -2, Vaccinia mCherry -16%, FMDV antiviral 11% and Vaccinia Venus -11%.
`CCN(CCCNC(=O)c1nn(-c2ccc(OC)cc2)c(=O)c2c1c1ccccc1n2C)c1ccccc1` gave HCMV inh 13, Vaccinia mCherry -10%, FMDV antiviral -22% and Vaccinia Venus -3%.
For COc1cccc(C2N(c3ccc(Cl)cc3)C(=O)C3CCCN32)c1 (configuration not stated) the results were HCMV inh 24, Vaccinia mCherry -13%, FMDV antiviral 9%, HCV inhibitor -3% and Vaccinia Venus -2%.
Screening CC[n+]1c(/C=C/c2ccc(N(C)C)cc2)ccc2ccccc21 returned Vaccinia mCherry 301%, FMDV antiviral 6.3µM*, HCV inhibitor -20%[0.335 µM] and Vaccinia Venus 392%.
Screening O=C1c2ccccc2NC(c2ccccc2)N1Cc1ccccc1 (configuration not stated) returned HCMV inh 48, Vaccinia mCherry -3%, FMDV antiviral -23%, HCV inhibitor -19% and Vaccinia Venus -17%.
Screening Cc1ccc(S(=O)(=O)Nc2ccc3c(c2)nc2n3CCN(Cc3ccccc3)C2)cc1 returned HCMV inh -16, FMDV antiviral -1% and HCV inhibitor 16µM*.
Screening Cn1nnnc1Sc1ncnc2scc(-c3ccccc3C(F)(F)F)c12 returned HCMV inh -83* and FMDV antiviral inconclusive.
Screening COc1ccc(CCNC(=O)c2ccc(S(=O)(=O)N(C)c3ccccc3)cc2)cc1OC returned HCMV inh 15, Vaccinia mCherry inactive, FMDV antiviral inconclusive, HCV inhibitor inconclusive and Vaccinia Venus -11%.
For Cc1cc(F)ccc1NC(=O)C1CCC(CNS(=O)(=O)c2ccc3c(c2)CCCC(=O)N3)CC1 (configuration not stated) the results were HCMV inh -12, Vaccinia mCherry -7%, FMDV antiviral -28% and Vaccinia Venus -14%.
O=C1CCN(Cc2ccc(Br)cc2)CCN1[C@H](CO)Cc1ccccc1 was read as HCMV inh -14, Vaccinia mCherry -22%, FMDV antiviral inconclusive, HCV inhibitor inconclusive and Vaccinia Venus -21%.
`O=c1c2ccccc2nc(/C=C/c2ccccc2)n1-c1ccc(O)cc1` gave HCMV inh -88*, Vaccinia mCherry inactive, FMDV antiviral inconclusive, HCV inhibitor inconclusive and Vaccinia Venus -17%.

From PubChem BioAssay
